Reference: PubChem BioAssay (NCATS)
Inconclusive results are not listed. Activity calls are given as the source filed them. Unless noted, calls come from the whole dose curve; as a rule, active = well fitted curve in the direction sought with a large enough effect (not every such curve was filed as active); inconclusive = small, poorly fitted or top-dose-only effect, or effect the other way, or another doubt; inactive = no such curve, though single readings can be large or run the other way.

These compounds were tested against Pyruvate kinase PKM (Homo sapiens) (UniProt P14618) (assay: qHTS Assay for Activators of Human Muscle Pyruvate Kinase (AID 954;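 note: 0% = uninhibited enzyme and -100% = no enzyme or full thiadiazolimine inhibition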)). Settings: purified human muscle pyruvate kinase, luciferase-coupled luminescence, 1 h; series mostly up to 57.5 µM; activity change, negative = inhibition: at the top concentration.
Chain of Pyruvate kinase PKM (Homo sapiens) (P14618 whole entry, looked up): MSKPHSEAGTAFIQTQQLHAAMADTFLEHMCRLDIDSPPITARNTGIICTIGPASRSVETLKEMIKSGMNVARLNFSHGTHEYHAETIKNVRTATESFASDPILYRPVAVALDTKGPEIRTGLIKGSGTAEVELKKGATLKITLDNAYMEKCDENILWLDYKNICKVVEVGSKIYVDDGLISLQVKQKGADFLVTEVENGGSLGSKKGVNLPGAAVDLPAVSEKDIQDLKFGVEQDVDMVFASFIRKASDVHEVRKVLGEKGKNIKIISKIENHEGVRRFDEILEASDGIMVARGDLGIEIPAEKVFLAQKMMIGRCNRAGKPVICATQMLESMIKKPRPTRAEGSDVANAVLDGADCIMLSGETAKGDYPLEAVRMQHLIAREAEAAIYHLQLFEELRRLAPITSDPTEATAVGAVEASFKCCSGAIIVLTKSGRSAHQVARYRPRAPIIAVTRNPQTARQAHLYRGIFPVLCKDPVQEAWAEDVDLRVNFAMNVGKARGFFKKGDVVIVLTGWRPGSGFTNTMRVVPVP
Summary of the method: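 A coupled luminescent readout tracked ATP made from ADP by purified PKM2. Final conditions included 0.1 nM enzyme, PEP and ADP at 0.5 and 0.1 mM, pH 7.2 imidazole buffer with BSA, and a one-hour room-temperature reaction.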
In the case of COc1ccc(/C=C/C(=O)Nc2ccccc2C(=O)O)cc1OC, the “activity change, negative = inhibition” value is reported as -83.5% (inactive).
c1cnc2c(c1)ccc1cccnc12 was tested, and the “activity change, negative = inhibition” value was -11.3% (inactive).
For Ic1ccc(N2CCN(Cc3c[nH]c4ncccc34)CC2)cc1, the “activity change, negative = inhibition” value was 4.56% (inactive).
NCCSSCCN was tested, and the “activity change, negative = inhibition” value was -27.5% (inactive).
For Cn1c(=O)c2[nH]c(-c3ccccc3)nc2n(C)c1=O, the “activity change, negative = inhibition” value was -8.51% (inactive).
With COc1cc(OC)c(/C=C2/C(=O)Nc3ccccc32)c(OC)c1 the “activity change, negative = inhibition” value was -17.8% (inactive).
CCCCCCCC/C=C\CCCCCCCC(=O)NCCO was tested, and the “activity change, negative = inhibition” value was -27% (inactive).
CCCCN1CCC(n2c(=O)[nH]c3ccccc32)CC1 was tested, and the “activity change, negative = inhibition” value was -19.1% (inactive).
In the case of O=C(O)c1cc(=O)c2ccccc2[nH]1, the “activity change, negative = inhibition” value is reported as -3.85% (inactive).
With O=C(O)c1cc(=O)c2c(Cl)cc(Cl)cc2[nH]1 the “activity change, negative = inhibition” value was -19.1% (inactive).
With O=C(Nc1cccc(C(=O)Nc2ccc(S(=O)(=O)O)c3cc(S(=O)(=O)O)cc(S(=O)(=O)O)c23)c1)Nc1cccc(C(=O)Nc2ccc(S(=O)(=O)O)c3cc(S(=O)(=O)O)cc(S(=O)(=O)O)c23)c1 the “activity change, negative = inhibition” value was -68.6% (inactive).
For Cc1ccc(O)c(N=Nc2ccccc2)n1, the “activity change, negative = inhibition” value was -113% (inactive).
With CN1CCc2ccccc2Cc2[nH]c3ccccc3c2CC1 the “activity change, negative = inhibition” value was -13.9% (inactive).
In the case of Clc1ccc(N2CCN(Cc3c[nH]c4ncccc34)CC2)cc1, the “activity change, negative = inhibition” value is reported as 22.9% (inactive).
For Brc1c(Br)c(Br)c2n[nH]nc2c1Br, the “activity change, negative = inhibition” value was -26.4% (inactive).
For CN1CCc2cc(NC(=O)Nc3cccnc3)ccc21, the “activity change, negative = inhibition” value was -33.9% (inactive).
O=C(Nc1ccccc1)c1cc([N+](=O)[O-])ccc1Cl was tested, and the “activity change, negative = inhibition” value was -41.8% (inactive).
In the case of CC(=O)SCC[N+](C)(C)C, the “activity change, negative = inhibition” value is reported as -8.73% (inactive).
For NC(N)=NC(=O)c1nc(Cl)c(N2CCCCCC2)nc1N, the “activity change, negative = inhibition” value was -28.4% (inactive).
For N#C/C(=C\c1ccc(O)c(O)c1)C(=O)NCc1ccccc1, the “activity change, negative = inhibition” value was -36.7% (inactive).
With C[N+](C)(CCCCCC[N+](C)(C)CCCN1C(=O)c2cccc3cccc(c23)C1=O)CCCN1C(=O)c2cccc3cccc(c23)C1=O the “activity change, negative = inhibition” value was -24.4% (inactive).
For N#C/C(=C\c1ccc(O)c(O)c1)C(=O)NCCCc1ccccc1, the “activity change, negative = inhibition” value was -11.3% (inactive).
NC[C@@H]1O[C@H](C23CC4CC(CC(C4)C2)C3)Cc2c1ccc(O)c2O was tested, and the “activity change, negative = inhibition” value was -7% (inactive).
In the case of O=c1[nH]c2cc([N+](=O)[O-])c([N+](=O)[O-])cc2[nH]c1=O, the “activity change, negative = inhibition” value is reported as -17.3% (inactive).
With NCCNC(=O)c1ncsc1-c1cccc(F)c1 the “activity change, negative = inhibition” value was -4.59% (inactive).
For NCCCS(=O)(=O)O, the “activity change, negative = inhibition” value was 5.63% (inactive).
Cc1cc(NC(=O)Nc2ccc3c(ccn3C)c2)sn1 was tested, and the “activity change, negative = inhibition” value was -50.7% (inactive).
CCCn1c(=O)c2[nH]c(-c3ccc(OCC(=O)NCCN)cc3)nc2n(CCC)c1=O was tested, and the “activity change, negative = inhibition” value was 2.25% (inactive).
With COc1cccc(C(=O)NCCN2CCN(c3ccc(Cl)cc3)CC2)c1 the “activity change, negative = inhibition” value was -19.4% (inactive).
With COc1ccccc1N1CCN(CCCCNS(=O)(=O)c2cccc3c(N(C)C)cccc23)CC1 the “activity change, negative = inhibition” value was -8.81% (inactive).
CN=c1nc(-c2ccccc2)n(-c2ccccc2)s1 was tested, and the “activity change, negative = inhibition” value was -89.5% (inactive).
O=C1NC(O)=NC1(c1ccccc1)c1ccccc1 was tested, and the “activity change, negative = inhibition” value was 10.9% (inactive).

What follows are compounds tested against Pyruvate kinase PKM (Homo sapiens) (UniProt P14618) (assay: qHTS Assay for Inhibitors of Human Muscle Pyruvate Kinase (AID 958; active = well fitted curve in the direction sought with a large enough effect; an effect the other way counts as inactive or inconclusive)). Settings: purified human PKM enzyme activity; series mostly up to 57.5 µM; activity change, negative = inhibition: at the top concentration.
Summary of the method: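 PKM2, human, >95% pure, 0.1 nM; PEP 0.5 mM (Km), ADP 0.1 mM; 50 mM imidazole pH 7.2, 50 mM KCl, 0.01% Tween 20, 0.05% BSA; 1 h RT; luciferase luminescence readout.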
For COc1ccc(/C=C/C(=O)Nc2ccccc2C(=O)O)cc1OC, the Potency was 20 µM (active).
For Cc1ccc(O)c(N=Nc2ccccc2)n1, the Potency was 6.31 µM (active).
Oc1cc2c(cc1O)CN(C(=S)NCCc1ccc(Cl)cc1)CCC2 was tested, and the “activity change, negative = inhibition” value was 47.3% (inactive).
For CN=c1nc(-c2ccccc2)n(-c2ccccc2)s1, the Potency was 25.1 µM (active).

These compounds were tested against Pyruvate kinase (Leishmania mexicana) (UniProt Q27686) (assay: qHTS Validation Assay for Activators of Leishmania Mexicana Pyruvate Kinase (AID 959; active = well fitted curve in the direction sought with a large enough effect; an effect the other way counts as inactive or inconclusive)). Settings: purified L. mexicana pyruvate kinase, enzyme activity; series mostly up to 57.5 µM; activity change, positive = activation: at the top concentration.
Chain of Pyruvate kinase (Leishmania mexicana) (Q27686 2-499 E452W): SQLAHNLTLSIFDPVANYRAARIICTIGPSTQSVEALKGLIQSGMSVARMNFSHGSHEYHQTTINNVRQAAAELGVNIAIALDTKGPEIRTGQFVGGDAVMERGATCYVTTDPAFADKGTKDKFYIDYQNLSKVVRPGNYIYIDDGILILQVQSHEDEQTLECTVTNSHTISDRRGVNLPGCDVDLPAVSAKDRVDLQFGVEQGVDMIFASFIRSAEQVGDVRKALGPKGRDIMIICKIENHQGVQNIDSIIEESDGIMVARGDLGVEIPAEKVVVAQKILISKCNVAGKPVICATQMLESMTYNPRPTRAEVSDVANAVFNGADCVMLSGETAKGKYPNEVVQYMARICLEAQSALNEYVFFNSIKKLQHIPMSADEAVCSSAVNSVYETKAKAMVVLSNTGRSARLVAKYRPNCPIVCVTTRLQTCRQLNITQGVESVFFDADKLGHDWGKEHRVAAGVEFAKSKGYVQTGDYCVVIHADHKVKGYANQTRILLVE
Summary of the method: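 Luminescent ATP detection (PKLight) after a 1 h room-temperature reaction of 0.2 nM LmPYK E451W mutant with 0.5 mM PEP and 0.1 mM ADP at pH 7.2. Activity is normalized to DMSO-only control wells.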
COc1ccc(/C=C/C(=O)Nc2ccccc2C(=O)O)cc1OC was tested, and the “activity change, positive = activation” value was -90% (inactive).
For O=C(Nc1cccc(C(=O)Nc2ccc(S(=O)(=O)O)c3cc(S(=O)(=O)O)cc(S(=O)(=O)O)c23)c1)Nc1cccc(C(=O)Nc2ccc(S(=O)(=O)O)c3cc(S(=O)(=O)O)cc(S(=O)(=O)O)c23)c1, the Potency was 0.398 µM (active).
Cc1ccc(O)c(N=Nc2ccccc2)n1 was tested, and the “activity change, positive = activation” value was -108% (inactive).
With CN1CCc2cc(NC(=O)Nc3cccnc3)ccc21 the “activity change, positive = activation” value was -61.2% (inactive).
In the case of O=C(Nc1ccccc1)c1cc([N+](=O)[O-])ccc1Cl, the “activity change, positive = activation” value is reported as -33.5% (inactive).
For NC(N)=NC(=O)c1nc(Cl)c(N2CCCCCC2)nc1N, the “activity change, positive = activation” value was -34.1% (inactive).
With Cc1cc(NC(=O)Nc2ccc3c(ccn3C)c2)sn1 the “activity change, positive = activation” value was -54.4% (inactive).
In the case of CN=c1nc(-c2ccccc2)n(-c2ccccc2)s1, the “activity change, positive = activation” value is reported as -99.4% (inactive).
